Bioassay records as filed in PubChem BioAssay.
MLL AF4-AF9 inh – MLL-AF4/AF9 protein interaction inhibition. P42568. AlphaScreen, biotin-AF4 peptide binding to FLAG-AF9. inhibition, % at 10 µM. actives 0.47% (n = 350,000). AID 651704;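 active = every replicate reaching a set inhibition limit, whatever the replicate mean, cut at about 25% in these data; inconclusive = mean inhibition reaches that limit but some replicates miss it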;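 note: 0% = plate neutral control median and 100% = total signal loss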
Target sequence (P42568 whole entry, looked up): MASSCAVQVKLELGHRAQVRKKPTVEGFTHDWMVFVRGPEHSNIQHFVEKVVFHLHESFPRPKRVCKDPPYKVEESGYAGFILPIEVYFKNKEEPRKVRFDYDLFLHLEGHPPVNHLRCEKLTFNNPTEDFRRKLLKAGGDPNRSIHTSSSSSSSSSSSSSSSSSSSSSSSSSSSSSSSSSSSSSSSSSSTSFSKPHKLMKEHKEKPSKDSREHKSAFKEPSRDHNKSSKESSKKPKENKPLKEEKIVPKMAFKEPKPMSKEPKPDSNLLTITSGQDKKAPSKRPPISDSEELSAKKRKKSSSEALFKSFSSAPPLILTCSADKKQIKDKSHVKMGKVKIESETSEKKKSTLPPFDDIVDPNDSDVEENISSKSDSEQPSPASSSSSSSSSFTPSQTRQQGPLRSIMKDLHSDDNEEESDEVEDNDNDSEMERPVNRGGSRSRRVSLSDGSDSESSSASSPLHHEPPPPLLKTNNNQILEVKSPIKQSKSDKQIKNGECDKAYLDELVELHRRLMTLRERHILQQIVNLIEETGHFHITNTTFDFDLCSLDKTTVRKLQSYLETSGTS
esBAF inh – inhibitors of esBAF chromatin remodeling in mouse ES cells | reporter increase, % at 12.5 µM | Bmi1-luciferase knock-in reporter, 24 h; 100% = twice the neutral-well signal | actives 2% (n = 350,000); in the data active = activation above about 40%; inconclusive = no clear call, values can overlap the other calls;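 note: 0% = median of the plate's neutral control wells and 100% = double that signal; a rise in the Bmi1 reporter signal indicates esBAF inhibition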
MITF TRPM1 HTS – MITF TRPM1 promoter activation in melanoma cells; SK-MEL-5 TRPM1-promoter luciferase, 24 h; % of positive control, neutral wells = 0; actives 0.75% (n = 300,000); AID 588334; activation, % at 12.5 µM;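 active = mean activation of at least 80% with every replicate also reaching 80%; inconclusive = mean reaches 80% but some replicate falls short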;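 note: 0% = neutral control wells and 100% = parthenolide positive control wells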
FGF22 binding – shifts melting point of recombinant human FGF22; recombinant FGF22 thermal shift, SYPRO orange fluorescence; percent of sucrose octasulfate shift, DMSO zero; activity (Tm shift, normalised), % at 9.99 µM; actives 1.5% (n = 340,000); AID 651658;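 active = mean Tm shift, scaled 0 neutral to 100 positive control, at about 1.3% or above, every replicate too, limit read from the data; inconclusive = no clear call, values can overlap the other calls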
SMARCA2 act – increases SMARCA2 function in MMTV reporter cells | MG213 cells, MMTV-luciferase reporter, dexamethasone, overnight | activation, % at 9.1 µM | actives 1% (n = 370,000); in the data active = activation above about 7.8%;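 note: 0% = vehicle wells and 100% = reference activator wells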
Wnt bcat act – activates Wnt/beta-catenin signaling in a reporter cell assay. activator, plate reader. activation, % at 9.35 µM. actives 1.2% (n = 300,000); in the data active = activation above about 30%, passing the limit was not always enough; inconclusive = no clear call, values can overlap the other calls;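 note: 0% = neutral control wells and 100% = positive control wells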
Numbers without * were called inactive. A selection: hits, their analogues and other compounds. The true share with any hit is near 4.3%.

How did Cc1nn(C)c(C)c1/C=C/C(=O)c1cccs1 do in these assays?
esBAF inh: 19; SMARCA2 act: 2; Wnt bcat act: 39*

How did CCN(CC)C(=O)c1cc(-c2ccc3c(c2)OCO3)on1 do in these assays?
MLL AF4-AF9 inh: -7; esBAF inh: 37; MITF TRPM1 HTS: 103*; FGF22 binding: 0; SMARCA2 act: 3; Wnt bcat act: 17

Results for CCOC(=O)c1c(C)[nH]c(C(=O)OCc2ccc(F)cc2)c1C ?
MLL AF4-AF9 inh: 0; esBAF inh: 49*; MITF TRPM1 HTS: 58; FGF22 binding: 0; SMARCA2 act: 3; Wnt bcat act: -1

How did CC(C)COC(=O)N(C)C[C@@H]1OCc2ccccc2-c2ccccc2C(=O)N([C@@H](C)CO)C[C@H]1C do in these assays?
MLL AF4-AF9 inh: -1; esBAF inh: -2; FGF22 binding: 0

How did CS(=O)(=O)N(CC(=O)NCC1CCCO1)c1cccc(Cl)c1 (stereo not drawn) do in these assays?
MLL AF4-AF9 inh: -1; MITF TRPM1 HTS: 2; FGF22 binding: 44*; SMARCA2 act: -1; Wnt bcat act: -2

What do the screens show for `O=C(Nc1cccc(Cl)c1)N1CCCCCC1`?
MLL AF4-AF9 inh: 3; esBAF inh: 28; MITF TRPM1 HTS: 1; FGF22 binding: 0; SMARCA2 act: 1; Wnt bcat act: 5

Results for CCC(=O)N1CC2(C1)[C@H](c1ccccc1)[C@@H](CO)N2CC1CC1 ?
MLL AF4-AF9 inh: -3; FGF22 binding: 0

How did Clc1ccc(-c2csc(=Nc3cccnc3)n2CCCn2ccnc2)cc1Cl do in these assays?
MLL AF4-AF9 inh: 47*; MITF TRPM1 HTS: 4; FGF22 binding: 0; SMARCA2 act: -6; Wnt bcat act: -3

What do the screens show for `C[C@H]1CN([C@@H](C)CO)C(=O)c2cc(C#CC3CCCCC3)cnc2O[C@H]1CN(C)C(=O)Cc1ccccn1`?
MLL AF4-AF9 inh: 4; esBAF inh: 2; FGF22 binding: 0

How did COc1ccccc1CNC(=O)C[C@H]1CC[C@H]2[C@@H](COC[C@H](O)CN2C(=O)Nc2ccc(Cl)cc2)O1 do in these assays?
MLL AF4-AF9 inh: -2; esBAF inh: 34; FGF22 binding: 0

What do the screens show for `COc1cc(CC(=O)OCC(=O)c2c[nH]c3ccccc23)cc(OC)c1OC`?
MLL AF4-AF9 inh: 4; esBAF inh: -7; MITF TRPM1 HTS: -18; FGF22 binding: 1; SMARCA2 act: -2; Wnt bcat act: 0

What do the screens show for `C[C@H](CO)N1C[C@H](C)[C@@H](CN(C)Cc2ccc(-c3ccccc3)cc2)Oc2c(NC(=O)C3CC3)cccc2C1=O`?
MLL AF4-AF9 inh: 1; esBAF inh: -5; FGF22 binding: 148*

What do the screens show for `COC(c1ccccc1)c1nnc(CCC(=O)N2CCCCCCC2)o1` (stereo not drawn)?
MLL AF4-AF9 inh: -2; esBAF inh: 1; MITF TRPM1 HTS: 14; FGF22 binding: 44*; SMARCA2 act: -1; Wnt bcat act: 12

How did O=c1c2c3c(sc2nc2n1CCCC2)CCC3 do in these assays?
esBAF inh: 3; MITF TRPM1 HTS: 3; SMARCA2 act: 1

Results for CS(=O)(=O)N1CCCCN2[C@H](C1)[C@@H](c1ccc(C#Cc3ccccn3)cc1)[C@@H]2CO ?
MLL AF4-AF9 inh: -8; FGF22 binding: 0

What do the screens show for `N#C/C(=C\c1c(Cl)cccc1Cl)c1nc2ccccc2[nH]1`?
MLL AF4-AF9 inh: -23; esBAF inh: 10; MITF TRPM1 HTS: -6; FGF22 binding: 0; SMARCA2 act: 4; Wnt bcat act: 1

What do the screens show for `COc1ccc(-c2ccc([C@H]3[C@H]4CN(C(=O)C5CCOCC5)CC(=O)N4[C@H]3CO)cc2)cc1`?
MLL AF4-AF9 inh: 2

Results for CC(C)(C)C(=O)/C=C(N)/C=C/c1ccccc1 ?
esBAF inh: 57*; MITF TRPM1 HTS: 74; SMARCA2 act: 4

What do the screens show for `CCOc1ccc(OCc2ccc(C(=O)N(CC)CC)cc2)cc1`?
MLL AF4-AF9 inh: 0; esBAF inh: 78*; MITF TRPM1 HTS: 8; FGF22 binding: 0; SMARCA2 act: -1; Wnt bcat act: 0

How did CC(=O)NNC(=O)c1sc(=S)n2c1[nH]c(=O)c1sccc12 do in these assays?
MLL AF4-AF9 inh: -4; MITF TRPM1 HTS: 8; FGF22 binding: 43*; SMARCA2 act: 2; Wnt bcat act: 2

How did CCCc1cc(C(=O)Nc2ccc(F)c(Cl)c2)no1 do in these assays?
MLL AF4-AF9 inh: -4; esBAF inh: 31; MITF TRPM1 HTS: 108*; FGF22 binding: 0; SMARCA2 act: 3; Wnt bcat act: 21

Results for NC(=O)c1ccsc1NC(=O)c1ccc(S(=O)(=O)N2CCCCC2)cc1 ?
MLL AF4-AF9 inh: 8; esBAF inh: 100*; FGF22 binding: 0; SMARCA2 act: -1; Wnt bcat act: 10

Results for O=C(N[C@@H]1CC[C@H](CCNS(=O)(=O)c2ccc(Cl)cc2)O[C@H]1CO)c1cccc(F)c1 ?
MLL AF4-AF9 inh: 0; esBAF inh: 3; FGF22 binding: 0

Results for CO[C@@H]1CN(C)C(=O)c2ccc(NC(=O)CC(F)(F)F)cc2OC[C@H](C)N(C(=O)c2ccccc2F)C[C@H]1C ?
MLL AF4-AF9 inh: -3; FGF22 binding: 0

How did Cc1cc(O)cc(O[C@H]2OC(CO)[C@H](O)[C@@H](O)[C@H]2O)c1 (stereo partly drawn) do in these assays?
MLL AF4-AF9 inh: -4; esBAF inh: -6; MITF TRPM1 HTS: -5; FGF22 binding: 0; SMARCA2 act: 1; Wnt bcat act: -1

What do the screens show for `C[C@@H]1CN([C@@H](C)CO)C(=O)c2ccccc2-c2ccccc2CO[C@@H]1CN(C)Cc1ccc2c(c1)OCCN2C`?
MLL AF4-AF9 inh: 37*; esBAF inh: -2; FGF22 binding: 0

How did COC(=O)c1[nH]c2ccc(Cl)cc2c1NC(=O)Oc1ccccc1 do in these assays?
esBAF inh: 58*; SMARCA2 act: 3; Wnt bcat act: 20

What do the screens show for `COc1ccc(-c2c3c(nc4sc(C(=O)Nc5ccccc5)c(N)c24)CCC3)cc1`?
esBAF inh: 53*; MITF TRPM1 HTS: 14; SMARCA2 act: -4; Wnt bcat act: 36*

How did CC(C)CC#Cc1cnc2c(c1)C(=O)N([C@@H](C)CO)C[C@H](C)[C@H](CN(C)C(=O)Nc1ccccc1F)O2 do in these assays?
MLL AF4-AF9 inh: -1; esBAF inh: -2; FGF22 binding: 0

Results for N#Cc1ccc(C(=O)NN2C(=O)NC3(CCCCC3)C2=O)cc1 ?
MLL AF4-AF9 inh: 4; esBAF inh: 3; MITF TRPM1 HTS: 3; FGF22 binding: 0; SMARCA2 act: 3; Wnt bcat act: -1

What do the screens show for `CCOC(=O)C1CCN(c2ccc(-c3cccs3)nn2)CC1`?
MLL AF4-AF9 inh: 1; esBAF inh: 32; MITF TRPM1 HTS: 84*; FGF22 binding: 0; SMARCA2 act: 6; Wnt bcat act: 38*
